Drawing on PubChem BioAssay AID504720 (Sanford-Burnham Center for Chemical Genomics, 2011), this text covers activation for 89 compounds.

Screen size: about 350,000 compounds; about 1,100 (0.31%) were called active. What follows is part of a selection rich in actives, with near analogues and random picks from the rest. Unmarked numbers belong to inactive results. Rule as the data show it: active = activation above about 50%; inactive = the rest.

Chain of Endoribonuclease toxin MazF (Escherichia coli (strain K12)) (P0AE70 whole entry, looked up): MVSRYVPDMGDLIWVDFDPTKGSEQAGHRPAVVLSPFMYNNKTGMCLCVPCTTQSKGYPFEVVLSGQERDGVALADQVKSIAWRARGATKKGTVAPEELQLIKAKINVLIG

This assay addresses Endoribonuclease toxin MazF (Escherichia coli (strain K12)) (UniProt P0AE70). The assay is described as follows: activators of E. coli MazEF toxin-antitoxin RNase, primary screen, biochemical, fluorescence, uHTS (AID 504720). The note with it: FAM/BHQ RNA-DNA oligo cleavage fluorescence, 5 h, at 20 µM, active compounds read high.
For `CC(=O)NC(C)(C)C1CC=C(C)/C(=N\O)C1` (centres undefined), the activation was 6.07%.
In the case of `COc1cccc(/C=N/NC(=O)c2[nH]nc3c2CCc2ccccc2-3)c1O` it was 160% (active); in that of `CN(CC(=O)Nc1ccc(F)c(F)c1F)C(=O)Cn1cnc2c1c(=O)n(C)c(=O)n2C`, 3.59%; in that of `O=C1CN(C(=O)c2cc(F)cc(F)c2)c2ccccc2N1`, 10.5%.
In the case of `CCOc1ccc(N2C(=O)CN(c3cccc4ccccc34)C2=S)cc1` it was 1.98%; in that of `CCCCn1c(N)c(N(CC(C)C)C(=O)c2ccc(-n3c(C)ccc3C)cc2)c(=O)[nH]c1=O`, -0.38%; in that of `CCN1C[C@@H]2[C@@H]3C(=O)N(Cc4ccccc4)C(=O)[C@@H]3[C@](Cc3ccccc3)(C(=O)OC)N2C1=NC1CCCCC1`, 37.9%.
The same measure for `COc1cc(OC)cc(-c2c(C#Cc3ccsc3)c3cc(-c4ccc(OC)cc4F)ccc3n2C)c1`: -17.7%; for `O=c1o[nH]c(-c2ccccc2)c1N=Nc1c(F)cccc1Cl`: -10.5%; for `O=C1C2(Cl)C3(Cl)C4(Cl)C(Cl)(Cl)C5(Cl)C3(Cl)C1(Cl)C5(Cl)C24Cl` (centres undefined): 65.6% (active).
For the compound `OCC[C@H]1C[C@H](O)[C@@H](O)[C@]2(CCc3ccccc3O2)O1`, the activation was 2.25%.
With `CCOc1ccc(C(C(=O)NCCOC)N(CCOC)C(=O)CCC(=O)Nc2ccccn2)cc1` (centres undefined), the activation is -1.66%.
For the compound `COc1ccc(CCNC(=O)c2nnc(CS(=O)(=O)c3ccccc3)o2)cc1OC`, the activation was 6.35%.
The same measure for `O=C(NNC(=S)Nc1ccc(F)cc1)[C@H]1C[C@@H]1c1ccccc1`: 12.2%.
The same measure for `COCCn1c(SCC(=O)Nc2ccc(F)cc2F)nc2c(c1=O)SCC2`: 7.1%.
In the case of `CCOC(=O)c1c(C)[nH]c(C)c1C(=O)COC(=O)/C=C/c1cccc([N+](=O)[O-])c1` it was 3.22%; in that of `Cc1ccc(-c2nn(-c3ccccc3)cc2/C=C2\SC(=S)N(CCCCCC(=O)O)C2=O)o1`, 3200% (active).
For the compound `CSCCC1NC2(C(=O)Nc3ccc(Cl)cc32)[C@@H]2C(=O)N(C3CCCC3)C(=O)[C@H]12` (some centres undefined), the activation was 2.84%.
The same measure for `Cc1c(C(=O)NCCN2C(=O)S/C(=C\c3cccs3)C2=O)cccc1[N+](=O)[O-]`: 9.61%; for `CCOC(=O)N1CCN(C(=O)CN(C2CCCCC2)S(C)(=O)=O)CC1`: -5%; for `CN(C)c1ccc(Nc2c3c4c(cccc4n(C)c2=O)C(=O)c2ccccc2-3)cc1`: 178% (active).
As to `Cc1cc(C)cc(Oc2c(C(F)(F)F)oc3cc(OCC(=O)O)ccc3c2=O)c1`, the activation was 2.37%.
For `Cc1ccsc1CNn1cnnc1SCc1ccccc1F`, the activation was 54.5% (active).
On to `O=C(Nc1ccc2oc(-c3ccc4ccccc4c3)nc2c1)c1cccs1`, for which the activation is 57.7% (active).
In the case of `CC(C)N=C1CCCC1C(=S)SSC(=S)C1CCCC1=NC(C)C` (centres undefined) it was 1.19%; in that of `C/C(=N\OC(=O)c1ccccc1)c1c(C)nc2cc(C)ccn12`, 4.56%.
Consider `CCN1/C(=C\c2ccc3ccccc3[n+]2CC)Sc2cc(C)ccc21`, for which the activation is 79.5% (active).
The same measure for `CC(=O)Nc1ccc(C(=O)N(C2=NC(C)CS2)c2ccc(Cl)cc2)cc1` (centres undefined): 2.92%.
In the case of `COc1ccc(CN(C)C(=S)Nc2ccc(Cl)cc2Cl)cc1` it was 7.07%.
For the compound `COc1ccc(N=C2C=CC(=O)O2)cc1`, the activation was 6.95%.
Take `Cn1nc(C(F)(F)F)cc1-c1ccc(/C=C(\C#N)C(=O)c2cccc(C(F)(F)F)c2)s1`: the activation is 730% (active).
Turning to `COc1ccc(C)cc1N(C)C(=O)c1coc(=O)c2ccccc12`, the activation was 4.28%.
Take `CC(=O)c1ccc(N2CCN(CC(=O)Nc3ccccc3N3CCOCC3)CC2)cc1`: the activation is 4.75%.
`CCn1nc(C(=O)NNC(=O)C2CSC3(C)CCC(=O)N23)c2ccccc2c1=O` (centres undefined): the activation is 1.5%.
Consider `CCN(CC)CCOc1ccc2c(c1)C(=NNC(=O)c1ccccn1)c1cc(OCCN(CC)CC)ccc1-2`, for which the activation was -0.85%.
The same measure for `Cc1nnc2n1N=C(c1ccc3c(c1)NC(=O)CO3)CS2`: -1.68%.
The same measure for `CCCCN(CC(=O)Nc1cccc(S(=O)(=O)N2CCCC2)c1)Cc1nc2ccccc2c(=O)[nH]1`: -2.27%; for `O=C1CC(Sc2ncn[nH]2)C(=O)N1c1ccccc1` (centres undefined): 3.68%; for `CCn1c(/C=N/NC(=O)c2ccc(OC)cc2)nc2ccccc21`: -0.18%.
In the case of `Cc1[nH]c(C)c(S(=O)(=O)N2CCC(C)CC2)c1C(=O)N1CCCC1`, the activation is 1.65%.
As for `CCCCN=C1C([N+](=O)[O-])=CC=C2C1=NC1(CCCCC1)N2O`, the activation is 8.1%.
In the case of `Cc1c(Cl)cccc1NC(=S)N(Cc1ccccc1)Cc1cccnc1` it was 13.1%; in that of `CCCCCCCC(=O)NC(Nc1ccccc1OC)C(Cl)(Cl)Cl` (centres undefined), -13.4%.
The same measure for `C[C@@H](NC(=O)OC(C)(C)C)c1nnc(S(=O)(=O)Cc2ccccc2)o1`: 8.87%; for `CCn1c(/C=C/c2ccc([N+](=O)[O-])o2)nc2ccccc2c1=O`: 1270% (active); for `COc1ccc(S(=O)(=O)N2CCOC23CCN(S(=O)(=O)c2ccc([N+](=O)[O-])cc2)CC3)cc1`: 5.08%.
In the case of `Cn1nc(C(F)(F)F)cc1C(=O)O` it was 11.7%; in that of `CC(C)N(C(=O)COC(=O)c1ccccc1C(=O)N1CCN(c2ccc(F)cc2)CC1)C(C)C`, 5.64%; in that of `Cc1ccccc1OCc1nnc(SCC(=O)N2c3ccccc3Sc3ccc(Cl)cc32)o1`, -5.1%.
As to `CCOC(=O)c1ccc(NC(=O)c2ccc(NC(=O)C3CCCO3)cc2)cc1` (centres undefined), the activation is 2.03%.
In the case of `O=C(NCCSc1ncc(-c2ccccc2)[nH]1)c1ccco1`, the activation is 3.87%.
Regarding `Cc1ccc(CN2C(=O)N/C(=C/c3cc(C)n(-c4ccccn4)c3C)C2=O)cc1`, the activation was -15.4%.
For `NC(CSC(c1ccccc1)(c1ccccc1)c1ccc(-c2ccccc2)cc1)C(=O)O` (centres undefined), the activation was -7.6%.
The same measure for `COc1ccc(N=Cc2c(O)n(C)c(=O)[nH]c2=O)cc1`: -3.16%.
Regarding `CN(c1ccccc1)c1ccc([N+](=O)[O-])c2nonc12`, the activation was 72.5% (active).
With `COc1ccc(CCNC(=O)CSc2nc(C)nc3c2oc2ccccc23)cc1OC`, the activation was 6.58%.
The same measure for `CC1CC(C)CN(S(=O)(=O)c2cccc(C(=O)N3C(=O)c4cccc(N)c4C3=O)c2)C1` (centres undefined): 3.79%.
For the compound `C/C(=N\NC(=O)COc1c(C)cccc1C)c1cccs1`, the activation is -0.53%.
For the compound `COc1c(C)c2c(c(O)c1C/C=C(\C)CCC(=O)O)C(=O)OC2`, the activation is 6.86%.
In the case of `CC(C)c1ccc(NC2CCCN(C(=O)c3ccncc3)C2)cc1` (centres undefined) it was 5.6%; in that of `CC(C(=O)Nc1ccc(O)c(C(=O)O)c1)N1C(=O)/C(=C/c2cccs2)SC1=S` (centres undefined), 3.14%.
Regarding `CCOCCCNC(=O)C(NC(=O)c1ccccc1O)c1ccccc1` (centres undefined), the activation is -12.8%.
In the case of `O=C(O)C(c1ccccc1)N1C(=O)/C(=C\c2ccc(-c3cccc(Cl)c3)o2)SC1=S` (centres undefined) it was 199% (active); in that of `Cc1ccc(Nc2nc(-c3ccc(O)cc3O)cs2)nc1`, 17.4%; in that of `Cc1ccc(S(=O)(=O)N2CCN(C(=O)CSc3cc(C)ccc3C)CC2)c(C)c1`, -11.9%.
In the case of `CC(C)c1nc(SCC(=O)Nc2cccc(C(=O)O)c2)c2c3c(sc2n1)CCCC3` it was 3.75%.
In the case of `Cc1scc(C(=O)NNC(=S)NCc2ccccc2)c1C` it was 51.1% (active); in that of `O=C1/C(=C/c2coc3ccc(O)cc3c2=O)SC(=S)N1c1ccccc1`, -53.2%.
`O=C(CN1CCOCC1)Nc1ccccc1`: the activation is 6.62%.
In the case of `CCOc1ccc(N(CC(=O)NCCOc2ccccc2OC)S(=O)(=O)c2ccccc2)cc1` it was -0.33%; in that of `CC(C)(C)N(Cc1ccccc1)C(=O)COC(=O)CCc1c[nH]c2ccccc12`, 5.36%; in that of `COc1cc(C(c2c(O)c3ccccc3oc2=O)c2c(C)n(C)n(-c3ccccc3)c2=O)ccc1O` (centres undefined), 0.237%.
The same measure for `Cc1ccc(N=Cc2c(O)n(-c3nccs3)c(=O)c3ccccc23)c(C)c1`: 1250% (active).
The same measure for `c1ccc(-c2cn3c(n2)CCc2ccc4cccnc4c2-3)cc1`: 4.41%; for `COc1cc(N2CCCC2)c(OC)cc1/C=C(/C#N)c1cccc(Br)c1`: -128%; for `COc1cccc(NC(=O)c2ccc3c(SCC(=O)O)c4c(nc3c2)CCCC4)c1`: 0.29%.
As for `CSc1ccccc1C(=O)OCC(=O)N1CCN(C(C)=O)CC1`, the activation is 1.11%.
In the case of `O=C1NC(=O)N(c2ccc(F)cc2)C(=O)/C1=C/c1ccc2c(c1)CCCN2Cc1ccccc1` it was 50.1% (active); in that of `Cc1ccccc1Nc1c([N+](=O)[O-])ccc2nonc12`, -7.83%.
Regarding `O=C(CN1CCN(c2ccc(O)cc2)CC1)Nc1ccc(-c2ccccc2)cc1`, the activation was 111% (active).
In the case of `CCOCCOC(=O)C1=C(C)N(C)C(=O)NC1c1ccccc1F` (centres undefined) it was 7.27%; in that of `CCOc1ccc(N2C(=O)Nc3ccccc3C2(O)C(=O)NCc2ccco2)cc1` (centres undefined), -28.4%; in that of `O=c1c2ccccc2nc(/C=C/c2ccco2)n1-c1ccccc1O`, -0.876%.
`C[C@@H](Nc1nc(-c2ccccc2)nc2c1oc1ccccc12)C(=O)O`: the activation was 0.442%.
The same measure for `Cc1ccn2c(-c3csc(Nc4ccc(C(=O)O)cc4)n3)c(C)nc2c1`: -8.63%; for `Cc1ccc(S(=O)(=O)N2CCN(C(=O)Cn3c(=O)cnc4ccccc43)CC2)c(C)c1`: 52.1% (active); for `CC(=O)c1sc(NC(=O)C2=NN(c3ccccc3)C(=O)CC2)nc1C`: 0.238%.
With `CN(C(=O)CN1C(=O)NC(C)(CCc2ccccc2)C1=O)c1ccccc1` (centres undefined), the activation was -1.8%.
On to `O=C(Nc1ncc2c(n1)-c1ccccc1OC2)c1ccc(Cl)cc1`, for which the activation was 3.08%.
